PfM18AAP inh – PfM18AAP enzyme inhibition. recombinant PfM18AAP, H-Glu-NHMec fluorogenic cleavage. inhibition, % at 7.35 µM. hit rate 1.2% among 290,000. AID 1822;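 active means inhibition above the campaign mean inhibition over all tested compounds plus 3 SD, cut at about 28% in these data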;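 further: 0% = plate median of test compound wells and 100% = 2 mM ZnCl2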
HDAC3 inhib – inhibitors of human histone deacetylase 3; hit rate 0.15% among 320,000; inhibition, % at 8.3 µM; recombinant HDAC3, fluorogenic peptide/trypsin coupled, fluorescence; O15379; in the data active means inhibition above about 26%, passing the limit was not always enough; inconclusive means no clear call, values can overlap the other calls
PHOSPHO1 block – PHOSPHO1 (human) inhibition. hit rate 1.1% among 290,000. Q8TCT1. recombinant PHOSPHO1, absorbance phosphatase assay. inhibition, % at 13.3 µM; in the data active means inhibition above about 60%
UBC9 SUMO inh – inhibitors of human SUMOylation (UBC9); HTRF SUMOylation assay, SAE1/SAE2 + UBC9, in vitro; hit rate 0.36% among 290,000; inhibition, % at 35 µM; in the data active means inhibition above about 50%, passing the limit was not always enough; inconclusive means no clear call, values can overlap the other calls
p97 inhibitor – blocks human p97 ATPase activity. P55072. recombinant p97 ATPase, Kinase-Glo ATP luminescence, 3 h. inhibition, % at 8 µM. hit rate 0.42% among 220,000; in the data active means inhibition above about 15%;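 further: 0% = DMSO vehicle and 100% = wells lacking enzyme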
G6PDH CS – inhibits Leuconostoc G6PDH, flagging false hits in G6PDH-based assays | inhibition, % at 5 µM | hit rate 0.12% among 200,000 | Purified L. mesenteroides G6PDH, diaphorase/resazurin coupled fluorescence, 45 min | AID 1020; in the data active means inhibition above about 50%
The depositor's hits bear a star; ? = inconclusive; . = no result shown. Most compounds without a hit are left out; they make up all but 2.5% or so of the library.

SMILES | PfM18AAP inh | HDAC3 inhib | PHOSPHO1 block | UBC9 SUMO inh | p97 inhibitor | G6PDH CS
O=C(Cc1ccsc1)NNC(=O)c1ccc(F)cc1 | . | 12 | . | . | . | .
O=C(Nc1cccc(S(=O)(=O)NC2=NCCC2)c1)c1cc(-c2ccco2)nc2ccccc12 | 3 | . | 41 | 86* | 5 | .
O=C(COc1ccc(-c2ccccc2)cc1)NNC(=O)Nc1ccc(F)cc1F | -11 | -14 | 27 | 16 | . | .
COC(=O)c1cc(S(=O)(=O)NCc2ccc3c(c2)OCO3)c[nH]1 | 4 | 4 | -21 | -5 | . | .
O=C(CSc1ncnc2c1nnn2Cc1ccccc1)NC1CCCCC1 | 0 | -9 | 43 | 8 | . | .
CCN(CC)S(=O)(=O)c1ccc(-n2cnc3cc(C)c(C)cc32)nc1 | -3 | -13 | 40 | 5 | . | .
O=C1C(C2=C(O)c3ccccc3C2=O)=Nc2ccccc21 | 1 | 8 | 36 | 4 | 3 | 56*
COc1cccc(C2=NOC(C(=O)NCc3ccccn3)C2)c1 (configuration not stated) | 8 | -3 | 60* | 22 | 4 | 4
Cc1ccccc1Nc1nc(-c2sc(NC(=O)c3ccco3)nc2C)cs1 | 9 | 6 | 66* | -1 | 3 | -33
Nc1ccc(C(CC(=O)O)n2cccc2)cc1 (configuration not stated) | 14 | -1 | -26 | 3 | -4 | 3
Cc1nn(-c2ccccc2)c(C)c1C(=O)OC(C)C(=O)NC1CCCCC1 (configuration not stated) | . | 1 | . | . | . | .
CCCC(C)C(=O)Nc1nc(C)c(-c2csc(Nc3cc(OC)ccc3OC)n2)s1 (configuration not stated) | 0 | -4 | 77* | -3 | 3 | 9
Cn1ccnc1SCC(=O)c1cc2ccccc2o1 | 6 | 9 | 91* | 13 | 10 | 4
Cc1cc(C(=O)NNc2cc(Cl)ccc2Cl)no1 | 9 | -3 | 23 | 15 | -6 | .
COc1cccc(/C=N/n2c(COc3ccccc3)n[nH]c2=S)c1OC | 32* | -1 | -14 | -3 | . | .
C=CCn1c(-c2csc3c2CCC(C)C3)n[nH]c1=S (configuration not stated) | -2 | -4 | 20 | -11 | -1 | 9
COc1ccc(OCc2cc(C(=O)N(C)C3CCOCC3)no2)c2ccccc12 | 3 | 0 | 62* | 2 | . | .
O=C1OC(Nc2ncccn2)c2ccccc21 (configuration not stated) | 11 | 0 | 5 | 20 | 3 | 3
CSc1ccccc1C(=O)Nc1ncn[nH]1 | 5 | 1 | 9 | 16 | . | .
COc1cccc(C(=O)NCCS(=O)(=O)N2CCC(C)CC2)c1 | . | 2 | . | . | . | .
CCOc1ccccc1/C=N/Nc1ccc(Cl)nn1 | 7 | 3 | 40 | 10 | . | .
COc1ccc2[nH]c(=S)[nH]c2c1 | 2 | 0 | 92* | 21 | 1 | 3
CC(/C=N/n1c(-c2ccccc2)n[nH]c1=S)=C\c1ccco1 | 8 | 9 | 84* | -2 | 2 | -28
COc1cc(C(=O)N/C(=C\c2cn(S(=O)(=O)N(C)C)c3ccccc23)C(=O)N2CCCC2)cc(OC)c1OC | -1 | -12 | 29 | -8 | . | .
COc1ccc(-c2cn3c(C)c(C(=O)Nc4ccncc4)sc3n2)cc1 | 14 | . | 94* | -14 | 4 | 0
SMILES | PfM18AAP inh | HDAC3 inhib | PHOSPHO1 block | UBC9 SUMO inh | p97 inhibitor | G6PDH CS
Cc1cc(N2CCCC2)ccc1NC(=O)CN1C(=O)NC(C)(c2ccccc2)C1=O (configuration not stated) | 30* | 3 | -2 | -11 | . | .
CCCCNS(=O)(=O)c1ccc2nc(SCC(=O)N3CC(C)OC(C)C3)[nH]c2c1 (configuration not stated) | -9 | 6 | 75* | 8 | -1 | 3
O=C(Nc1ccc(Br)cc1)c1ccc(N2C(=O)C3CC=C(Cl)CC3C2=O)cc1 (configuration not stated) | -3 | 1 | 5 | 53* | 3 | -3
CCCc1nn(C(=O)c2ccccc2)c2c1C(=O)CC(C)(C)C2 | -10 | 72* | -7 | 22 | 2 | 12
O=C(CCSc1ccc(F)cc1)NNC(=O)c1ccccc1Cl | . | -5 | . | . | . | .
COc1ccc(S(=O)(=O)NCC(c2ccc3c(c2)OCO3)N2CCOCC2)cc1 (configuration not stated) | . | 3 | . | . | . | .
CCOc1cccnc1Sc1ccccc1 | . | 0 | . | . | . | .
O=C(NNc1cccc(Cl)n1)c1cccnc1Cl | 32* | 6 | 0 | -14 | 7 | -4
Cn1c(=O)[nH]c(=O)c2c1nc(SCC(=O)O)n2CCc1ccccc1 | 3 | 37* | 91* | 11 | -4 | 13
O=C(NCc1n[nH]c(=S)n1-c1ccc(F)cc1)c1ccc(S(=O)(=O)N2CCOCC2)cc1 | 28* | ? | 39 | 19 | 7 | 11

Bioassay records: PubChem BioAssay, several laboratories
